Measurements taken from PMC4336329 (PLoS ONE, 2015).
Among all 310,000 compounds or so, about 14,000 (4.5%) showed an effect of 50% or more. The effect is printed as a negative number. This excerpt belongs to a sample that is enriched for strong results.

Target: human ether-à-go-go-related gene (hERG) potassium channel (human, UniProt Q12809)
Test: primary screen, population patch clamp on CHO cells stably expressing hERG; higher = less effect of the substance
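Note: peak tail current of the secondary pulse compared with the same well before compound.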

Chain of human ether-à-go-go-related gene (hERG) potassium channel (Q12809 whole entry, looked up): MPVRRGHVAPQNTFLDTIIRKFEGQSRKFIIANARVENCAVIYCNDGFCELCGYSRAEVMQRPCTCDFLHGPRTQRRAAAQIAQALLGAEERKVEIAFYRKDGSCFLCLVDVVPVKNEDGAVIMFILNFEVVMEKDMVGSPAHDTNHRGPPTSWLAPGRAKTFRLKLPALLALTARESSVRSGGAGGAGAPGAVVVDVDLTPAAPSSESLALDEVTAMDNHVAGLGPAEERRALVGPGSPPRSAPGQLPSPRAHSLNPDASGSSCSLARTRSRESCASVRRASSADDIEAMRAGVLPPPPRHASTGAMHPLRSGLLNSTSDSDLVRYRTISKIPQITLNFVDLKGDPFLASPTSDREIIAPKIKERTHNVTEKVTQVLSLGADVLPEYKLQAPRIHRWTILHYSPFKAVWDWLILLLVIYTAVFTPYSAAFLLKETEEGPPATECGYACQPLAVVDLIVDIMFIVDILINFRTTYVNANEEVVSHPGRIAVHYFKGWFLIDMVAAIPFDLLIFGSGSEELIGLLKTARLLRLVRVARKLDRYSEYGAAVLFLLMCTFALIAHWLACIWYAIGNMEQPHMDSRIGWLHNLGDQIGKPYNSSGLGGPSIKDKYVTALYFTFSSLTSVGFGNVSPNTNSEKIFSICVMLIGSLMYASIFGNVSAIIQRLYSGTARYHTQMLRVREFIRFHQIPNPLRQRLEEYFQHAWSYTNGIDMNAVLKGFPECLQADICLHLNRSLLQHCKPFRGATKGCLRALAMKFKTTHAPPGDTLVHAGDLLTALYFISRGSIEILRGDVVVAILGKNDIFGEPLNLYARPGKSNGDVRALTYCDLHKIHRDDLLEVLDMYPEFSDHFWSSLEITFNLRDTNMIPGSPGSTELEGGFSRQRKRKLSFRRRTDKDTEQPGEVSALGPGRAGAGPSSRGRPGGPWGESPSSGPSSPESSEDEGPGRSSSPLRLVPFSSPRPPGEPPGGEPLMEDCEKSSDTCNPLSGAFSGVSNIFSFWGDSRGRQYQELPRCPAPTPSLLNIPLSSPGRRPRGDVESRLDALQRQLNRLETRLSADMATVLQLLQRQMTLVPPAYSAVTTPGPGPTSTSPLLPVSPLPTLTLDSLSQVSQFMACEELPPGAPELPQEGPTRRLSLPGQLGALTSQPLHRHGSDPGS

Point of comparison: Cc1cc(N2CCN(c3ccccc3)CC2)nc(N)n1.Cl, “hERG current change (%, negative = inhibition) at 10uM” value -42.9%. Against it:
- Cc1ccc(OCC(=O)N2N=C(C(F)(F)F)CC2(O)C(C)(C)C)cc1C (centres unmarked) — higher, -15.9%
- O=C(NC1CCCCC1)C(c1cccs1)N(C(=O)Cc1c[nH]c2ccccc12)c1ccc(F)cc1 (centres unmarked) — higher, 14.7%
- Cc1ccc(S(=O)(=O)Cc2ccc(C(=O)N3CCN(c4cccc(C)c4C)CC3)o2)cc1 — higher, -7.95%
- O=C(c1ccc2c(=O)n(Cc3ccccc3Cl)c(=S)[nH]c2c1)N1CCCC1 — higher, 4.9%
- Cc1cc(Cl)ccc1OCc1n[nH]c(=S)n1C1CCCCC1 — higher, 21.1%
- CCN1CCN(c2cc(N3CCc4ccccc4C3)c(F)cc2[N+](=O)[O-])CC1 — lower, -51.9%
- CN1CCN(c2cc(N3CCc4ccccc4C3)c(F)cc2[N+](=O)[O-])CC1 — lower, -44.2%
- CC(=O)N1CCN(c2cc(N3CCc4ccccc4C3)c(F)cc2[N+](=O)[O-])CC1 — higher, -41.3%
- O=C(CCC(=O)Nc1ccccc1)NNC(=O)c1ccco1 — higher, 8.99%
- O=C(Cn1c(C(=O)NCC2CCCO2)cc2sccc21)c1ccccc1 (centres unmarked) — higher, -3.47%
- CN1CCN(C(=O)c2cc3sccc3n2CC(=O)c2ccccc2)CC1 — higher, -27.6%
- CCN1CCN(C(=O)c2cc3sccc3n2CC(=O)c2ccccc2)CC1 — lower, -45.5%
- O=C(Cn1c(C(=O)N2CCc3ccccc3C2)cc2sccc21)c1ccccc1 — higher, 4.01%
- O=C(Cn1c(C(=O)N2CCN(C3CCCCC3)CC2)cc2sccc21)c1ccccc1 — lower, -70.7%
- O=C(Cn1c(C(=O)N2CCN(C3CCCC3)CC2)cc2sccc21)c1ccccc1 — lower, -76.1%
- CCOc1cc(N2CCOCC2)c(OCC)cc1NC(=O)C1CC(=O)N(c2ccc(C)cc2)C1 (centres unmarked) — higher, -2.64%
- O=C(COC(=O)c1ccccc1SCC(=O)N1CCCC1)NC1CCCCC1 — higher, -5.12%
- COc1ccc(C(=O)Oc2c(C)occc2=O)cc1OC — higher, 9.93%
- C#CCNc1nc(CC)nc2c1nnn2Cc1ccccc1F — higher, -0.696%
- CCc1nc(NCC2CCCN2CC)c2nnn(Cc3ccccc3F)c2n1 (centres unmarked) — lower, -54.2%
- CCc1nc(NCCCCCO)c2nnn(Cc3ccccc3F)c2n1 — higher, -28.8%
- CCOC(=O)C1C(=O)NC(SCC(=O)Nc2nccs2)=C(C#N)C1c1ccccc1OCC (centres unmarked) — higher, 13.7%
- COc1ccc(OC)c(C2C3CN(C(C)C)CC=C3C(C#N)=C(N)C2(C#N)C#N)c1 (centres unmarked) — higher, -16.2%
- Nc1c(C(=O)Nc2ccccc2)c2nc3ccccc3nc2n1CCCN1CCOCC1 — higher, 18.7%
- CCCCc1nc(SCC(=O)N2CCCC2)c2c(=O)n(C)c(=O)n(C)c2n1 — higher, -23%
- O=C(O)C(=O)O.c1ccc(CN2CCN(CCOCCOc3cccc4ccccc34)CC2)cc1 — lower, -43.3%
- Cl.O=C(c1ccco1)N1CCN(CCOCCOc2cccc3ccccc23)CC1 — lower, -62.5%
- Cl.O=C(c1ccco1)N1CCN(CCCCOc2cccc3ccccc23)CC1 — lower, -62.4%
- Cl.O=C(c1ccco1)N1CCN(CCOc2ccc(F)cc2)CC1 — lower, -47.4%
- CN1CCN(CCCCOc2cccc3ccccc23)CC1.Cl — higher, -27.4%
- Cl.O=C(c1ccco1)N1CCN(CCCCOc2ccc(F)cc2)CC1 — lower, -74.4%
- COc1cccc(OC)c1OCCN1CCN(C(=O)c2ccco2)CC1.Cl — higher, -16.2%
- O=C(CCN1CCN(C(=O)c2ccco2)CC1)Nc1ccc(F)cc1 — higher, -22.4%
- O=C(c1ccco1)N1CCN(CCCCN2C(=O)c3ccccc3C2=O)CC1 — higher, -40%
- O=C(CCCCCCN1C(=O)c2ccccc2C1=O)Nc1nccs1 — higher, 12.2%
- COc1cc(CNCCO)cc(Br)c1OCc1cccs1.Cl — higher, -8.81%
- CCOc1c(C)cc2[nH]c(CCC(=O)O)nc2c1C.Cl — higher, -0.00982%
- COCCn1c(-c2ccccc2F)n[nH]c1=S — higher, 21.5%
- CNC(=O)c1ccccc1Sc1ccccc1CO — higher, 27.9%
- CC(C)(C)c1ccc(NC(=S)NCc2cccs2)cc1 — higher, 4.35%
- Cc1cc(N2CCN(c3ccccc3)CC2)nc(-n2nc(C)cc2C)n1 — lower, -63.2%
- Cc1cc(N2CCC(C)CC2)nc(-n2nc(C)cc2C)n1 — higher, -30.3%
- Cc1cc(N2CCN(c3ccccc3)CC2)nc(NCc2ccccc2)n1 — higher, 4.25%
- CCCc1nc(C)cc(N2CCN(c3ccccc3)CC2)n1.Cl — lower, -51.7%
- Cc1cc(C)n(-c2nnc(N3CCN(c4ccccc4)CC3)nn2)n1 — higher, -16%
- CC(Sc1nc(=O)cc(N)n1CCc1ccccc1)C(=O)NCc1ccccc1 (centres unmarked) — higher, 3.18%
- Cc1ccc(C)c(S(=O)(=O)N/N=C/c2ccc(N(C)C)cc2)c1 — higher, 16.1%
- CCC(NC(=O)c1ccccc1NC(=O)c1ccccc1)C(=O)OC (centres unmarked) — higher, 11.3%
- CS(=O)CSc1nc2c(cc1C#N)CCCC2 (centres unmarked) — higher, -25%
- NC(=O)CC(NC(=O)c1cccc(Br)c1)c1ccc(NC2CCCCCCCCCCC2)c([N+](=O)[O-])c1 (centres unmarked) — higher, 5.21%
- NC(=O)CC(NC(=O)c1cccc(Br)c1)c1ccc(NC2CCCCCCC2)c([N+](=O)[O-])c1 (centres unmarked) — higher, 6.95%
- NC(=O)CC(NC(=O)c1cccc(Br)c1)c1ccc(NCC2CC2)c([N+](=O)[O-])c1 (centres unmarked) — lower, -65.4%
- NC(=O)CC(NC(=O)c1ccccc1)c1ccc(NCC2CC2)c([N+](=O)[O-])c1 (centres unmarked) — higher, -35.3%
- Cc1cc(C)cc(C(=O)NC(CC(N)=O)c2ccc(NCC3CC3)c([N+](=O)[O-])c2)c1 (centres unmarked) — higher, -30.4%
- NC(=O)CC(NC(=O)c1cccc(Br)c1)c1ccc(NC2CCC2)c([N+](=O)[O-])c1 (centres unmarked) — lower, -59.8%
